Experimental findings from ChEMBL document CHEMBL2218924, “A broad activity screen in support of a chemogenomic map for kinase signalling research and drug discovery” (Biochem J, 2013) are described below.

Structures are written as SMILES.

The target in test [1] is Mitogen-activated protein kinase 11 (Homo sapiens) (UniProt Q15759). Particulars: at 1 µM.
Test [2] has the same target. To be noted: at 10 µM.
The target of test [3] is T1, Mitogen-activated protein kinase 13 (Homo sapiens) (UniProt O15264).
T1 sequence (whole entry): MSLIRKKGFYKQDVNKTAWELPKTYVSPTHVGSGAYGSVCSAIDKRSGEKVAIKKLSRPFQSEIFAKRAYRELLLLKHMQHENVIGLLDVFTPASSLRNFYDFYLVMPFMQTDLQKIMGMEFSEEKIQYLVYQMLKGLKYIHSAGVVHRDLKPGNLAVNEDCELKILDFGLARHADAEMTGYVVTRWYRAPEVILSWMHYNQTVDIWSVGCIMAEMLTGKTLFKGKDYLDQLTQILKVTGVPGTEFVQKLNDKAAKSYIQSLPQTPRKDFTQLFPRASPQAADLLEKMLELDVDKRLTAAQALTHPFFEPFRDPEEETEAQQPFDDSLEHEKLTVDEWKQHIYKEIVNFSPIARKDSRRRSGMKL
Particulars: at 1 µM.

The target of test [4] is T1, Mitogen-activated protein kinase 13 (Homo sapiens). Particulars: at 10 µM.
For test [5], the target named is T2, Serine/threonine-protein kinase Sgk1 (Homo sapiens) (UniProt O00141).
T2 sequence (whole entry): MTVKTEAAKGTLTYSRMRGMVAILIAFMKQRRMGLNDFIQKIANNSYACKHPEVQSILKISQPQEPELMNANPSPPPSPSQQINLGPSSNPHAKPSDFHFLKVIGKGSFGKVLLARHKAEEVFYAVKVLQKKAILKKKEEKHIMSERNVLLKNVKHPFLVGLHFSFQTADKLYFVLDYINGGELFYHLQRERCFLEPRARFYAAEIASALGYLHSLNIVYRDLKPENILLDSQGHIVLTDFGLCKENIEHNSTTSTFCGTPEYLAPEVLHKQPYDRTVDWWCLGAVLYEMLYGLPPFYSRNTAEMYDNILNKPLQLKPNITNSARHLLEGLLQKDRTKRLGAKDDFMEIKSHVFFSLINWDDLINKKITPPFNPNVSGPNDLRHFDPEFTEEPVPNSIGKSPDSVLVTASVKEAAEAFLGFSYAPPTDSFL
Particulars: at 1 µM.

The target in test [6] is T2, Serine/threonine-protein kinase Sgk1 (Homo sapiens). Particulars: at 10 µM.
For test [7], the target named is T3, Serine/threonine-protein kinase Sgk2 (Homo sapiens) (UniProt Q9HBY8).
T3 sequence (whole entry): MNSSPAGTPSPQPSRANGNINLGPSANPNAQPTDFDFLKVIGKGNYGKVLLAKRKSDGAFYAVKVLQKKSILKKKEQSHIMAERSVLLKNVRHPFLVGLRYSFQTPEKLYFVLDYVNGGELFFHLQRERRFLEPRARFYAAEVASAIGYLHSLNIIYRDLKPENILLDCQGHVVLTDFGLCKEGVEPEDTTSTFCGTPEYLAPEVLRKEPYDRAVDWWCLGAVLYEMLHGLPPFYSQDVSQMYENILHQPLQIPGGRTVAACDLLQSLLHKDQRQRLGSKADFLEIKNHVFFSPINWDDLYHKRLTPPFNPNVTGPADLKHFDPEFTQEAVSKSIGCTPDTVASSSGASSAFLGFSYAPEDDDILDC
Particulars: at 1 µM.

Test [8] deals with T3, Serine/threonine-protein kinase Sgk2 (Homo sapiens). To be noted: at 10 µM.
For test [9], the target named is T4, Serine/threonine-protein kinase Sgk3 (Homo sapiens) (UniProt Q96BR1).
T4 sequence (whole entry): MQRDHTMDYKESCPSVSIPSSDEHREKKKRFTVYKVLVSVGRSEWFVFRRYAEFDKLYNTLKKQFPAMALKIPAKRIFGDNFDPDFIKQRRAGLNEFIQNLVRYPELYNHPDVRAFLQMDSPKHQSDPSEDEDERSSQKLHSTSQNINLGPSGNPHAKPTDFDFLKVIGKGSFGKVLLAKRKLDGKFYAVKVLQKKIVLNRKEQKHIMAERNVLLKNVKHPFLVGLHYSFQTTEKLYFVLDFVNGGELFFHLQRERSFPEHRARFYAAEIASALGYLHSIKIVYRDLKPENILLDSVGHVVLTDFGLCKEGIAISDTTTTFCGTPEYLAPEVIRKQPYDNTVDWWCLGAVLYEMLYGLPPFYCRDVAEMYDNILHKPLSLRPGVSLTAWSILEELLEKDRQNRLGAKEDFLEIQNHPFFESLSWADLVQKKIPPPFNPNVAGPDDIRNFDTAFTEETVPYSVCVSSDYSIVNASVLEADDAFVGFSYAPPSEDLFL
Particulars: at 10 µM.

The target in test [10] is Serine/threonine-protein kinase SIK1 (Homo sapiens) (UniProt P57059). Particulars: at 1 µM.
Test [11] shares this target. To be noted: at 10 µM.
In test [12] the target is SRSF protein kinase 1 (Homo sapiens) (UniProt Q96SB4). Particulars: at 1 µM.
Test [13] has the same target. Particulars: at 10 µM.
For test [14], the target named is SRSF protein kinase 2 (Homo sapiens) (UniProt P78362). To be noted: at 1 µM.
Test [15] has the same target. Particulars: at 10 µM.
Test [16] deals with Serine/threonine-protein kinase 33 (Homo sapiens) (UniProt Q9BYT3). To be noted: at 1 µM.
Test [17] shares this target. Particulars: at 10 µM.
The target in test [18] is Serine/threonine-protein kinase PLK2 (Homo sapiens) (UniProt Q9NYY3). To be noted: at 1 µM.
Test [19] shares this target. To be noted: at 10 µM.
Test [20] addresses Tyrosine-protein kinase SYK (Homo sapiens) (UniProt P43405). To be noted: at 1 µM.

Sequence of Serine/threonine-protein kinase PLK2 (Homo sapiens) (Q9NYY3 whole entry, looked up): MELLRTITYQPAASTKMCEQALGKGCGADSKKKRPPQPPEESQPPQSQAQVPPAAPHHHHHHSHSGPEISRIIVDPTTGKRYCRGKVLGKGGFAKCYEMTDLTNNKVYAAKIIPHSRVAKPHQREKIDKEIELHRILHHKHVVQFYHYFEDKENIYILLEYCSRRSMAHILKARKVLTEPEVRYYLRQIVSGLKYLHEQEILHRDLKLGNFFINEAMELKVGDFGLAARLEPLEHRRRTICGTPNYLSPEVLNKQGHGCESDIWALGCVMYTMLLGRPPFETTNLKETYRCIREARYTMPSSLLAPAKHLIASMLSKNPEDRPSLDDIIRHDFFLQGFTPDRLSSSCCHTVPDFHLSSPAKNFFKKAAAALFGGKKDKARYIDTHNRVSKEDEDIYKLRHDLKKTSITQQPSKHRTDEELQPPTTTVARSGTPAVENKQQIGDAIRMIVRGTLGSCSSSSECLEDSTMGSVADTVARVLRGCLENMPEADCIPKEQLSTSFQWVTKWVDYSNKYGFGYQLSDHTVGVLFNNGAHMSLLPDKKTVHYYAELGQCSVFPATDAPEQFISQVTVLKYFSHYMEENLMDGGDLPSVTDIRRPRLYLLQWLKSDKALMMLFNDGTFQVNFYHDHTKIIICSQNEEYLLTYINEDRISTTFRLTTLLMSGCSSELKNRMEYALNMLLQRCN
Sequence of Mitogen-activated protein kinase 11 (Homo sapiens) (Q15759 whole entry): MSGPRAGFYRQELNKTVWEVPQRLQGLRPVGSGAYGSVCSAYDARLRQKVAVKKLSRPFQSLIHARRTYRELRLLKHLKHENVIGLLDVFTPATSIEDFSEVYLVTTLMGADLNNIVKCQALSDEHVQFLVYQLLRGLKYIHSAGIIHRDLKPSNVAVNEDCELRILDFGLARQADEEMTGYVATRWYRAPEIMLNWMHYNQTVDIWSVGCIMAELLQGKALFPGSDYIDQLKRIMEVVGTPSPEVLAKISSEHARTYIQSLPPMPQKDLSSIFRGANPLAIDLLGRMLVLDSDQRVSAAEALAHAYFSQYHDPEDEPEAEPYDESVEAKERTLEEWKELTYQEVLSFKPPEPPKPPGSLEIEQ
Sequence of Serine/threonine-protein kinase SIK1 (Homo sapiens) (P57059 whole entry): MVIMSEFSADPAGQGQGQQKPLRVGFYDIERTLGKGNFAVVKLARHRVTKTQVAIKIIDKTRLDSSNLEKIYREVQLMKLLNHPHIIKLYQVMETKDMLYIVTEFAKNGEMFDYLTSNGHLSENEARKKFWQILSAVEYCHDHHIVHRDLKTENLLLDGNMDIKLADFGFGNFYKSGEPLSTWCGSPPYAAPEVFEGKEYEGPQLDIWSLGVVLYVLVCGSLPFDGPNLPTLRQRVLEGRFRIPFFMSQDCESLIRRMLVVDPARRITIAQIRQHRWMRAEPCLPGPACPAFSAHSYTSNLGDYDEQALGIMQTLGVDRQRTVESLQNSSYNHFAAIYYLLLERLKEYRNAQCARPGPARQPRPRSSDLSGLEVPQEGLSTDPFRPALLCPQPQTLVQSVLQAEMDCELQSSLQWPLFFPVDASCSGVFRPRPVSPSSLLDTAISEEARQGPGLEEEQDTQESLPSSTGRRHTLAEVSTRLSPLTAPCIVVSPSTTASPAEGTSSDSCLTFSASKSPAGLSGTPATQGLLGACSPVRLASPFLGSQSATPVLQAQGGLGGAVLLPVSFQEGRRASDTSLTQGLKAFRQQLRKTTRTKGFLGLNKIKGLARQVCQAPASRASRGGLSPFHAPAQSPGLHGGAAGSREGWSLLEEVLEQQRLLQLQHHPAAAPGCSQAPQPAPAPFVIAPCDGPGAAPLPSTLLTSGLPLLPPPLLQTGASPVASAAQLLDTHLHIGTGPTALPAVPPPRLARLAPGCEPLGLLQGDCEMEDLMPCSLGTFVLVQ
Sequence of Serine/threonine-protein kinase 33 (Homo sapiens) (Q9BYT3 whole entry, looked up): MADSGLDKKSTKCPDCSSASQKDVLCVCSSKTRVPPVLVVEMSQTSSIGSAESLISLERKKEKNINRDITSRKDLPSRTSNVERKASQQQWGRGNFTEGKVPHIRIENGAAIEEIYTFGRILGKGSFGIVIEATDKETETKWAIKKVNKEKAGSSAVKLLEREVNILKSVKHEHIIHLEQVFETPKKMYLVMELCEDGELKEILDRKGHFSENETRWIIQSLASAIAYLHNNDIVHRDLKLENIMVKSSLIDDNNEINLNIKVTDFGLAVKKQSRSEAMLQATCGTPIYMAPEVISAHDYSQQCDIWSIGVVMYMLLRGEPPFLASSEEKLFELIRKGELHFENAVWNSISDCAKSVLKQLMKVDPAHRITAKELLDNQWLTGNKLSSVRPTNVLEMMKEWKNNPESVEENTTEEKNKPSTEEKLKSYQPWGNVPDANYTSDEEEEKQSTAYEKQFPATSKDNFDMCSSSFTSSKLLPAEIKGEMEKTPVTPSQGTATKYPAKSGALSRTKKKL
Sequence of SRSF protein kinase 2 (Homo sapiens) (P78362 whole entry, looked up): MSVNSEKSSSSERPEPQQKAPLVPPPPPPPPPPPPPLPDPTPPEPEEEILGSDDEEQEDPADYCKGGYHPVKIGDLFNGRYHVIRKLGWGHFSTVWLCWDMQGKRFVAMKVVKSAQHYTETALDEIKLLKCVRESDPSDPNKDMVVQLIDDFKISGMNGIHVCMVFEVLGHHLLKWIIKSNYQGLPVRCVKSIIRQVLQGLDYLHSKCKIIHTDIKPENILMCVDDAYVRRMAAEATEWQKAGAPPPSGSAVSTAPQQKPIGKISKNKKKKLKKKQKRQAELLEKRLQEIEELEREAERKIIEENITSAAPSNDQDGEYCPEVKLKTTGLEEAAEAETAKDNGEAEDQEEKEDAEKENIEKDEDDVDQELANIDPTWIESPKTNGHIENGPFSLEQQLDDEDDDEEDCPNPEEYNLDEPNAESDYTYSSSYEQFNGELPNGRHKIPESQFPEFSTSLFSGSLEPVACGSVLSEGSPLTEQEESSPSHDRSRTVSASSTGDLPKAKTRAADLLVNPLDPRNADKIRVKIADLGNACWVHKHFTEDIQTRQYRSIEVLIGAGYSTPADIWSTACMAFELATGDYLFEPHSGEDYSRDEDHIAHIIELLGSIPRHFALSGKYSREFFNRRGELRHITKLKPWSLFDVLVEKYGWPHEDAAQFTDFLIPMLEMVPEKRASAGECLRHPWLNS
Sequence of SRSF protein kinase 1 (Homo sapiens) (Q96SB4 whole entry): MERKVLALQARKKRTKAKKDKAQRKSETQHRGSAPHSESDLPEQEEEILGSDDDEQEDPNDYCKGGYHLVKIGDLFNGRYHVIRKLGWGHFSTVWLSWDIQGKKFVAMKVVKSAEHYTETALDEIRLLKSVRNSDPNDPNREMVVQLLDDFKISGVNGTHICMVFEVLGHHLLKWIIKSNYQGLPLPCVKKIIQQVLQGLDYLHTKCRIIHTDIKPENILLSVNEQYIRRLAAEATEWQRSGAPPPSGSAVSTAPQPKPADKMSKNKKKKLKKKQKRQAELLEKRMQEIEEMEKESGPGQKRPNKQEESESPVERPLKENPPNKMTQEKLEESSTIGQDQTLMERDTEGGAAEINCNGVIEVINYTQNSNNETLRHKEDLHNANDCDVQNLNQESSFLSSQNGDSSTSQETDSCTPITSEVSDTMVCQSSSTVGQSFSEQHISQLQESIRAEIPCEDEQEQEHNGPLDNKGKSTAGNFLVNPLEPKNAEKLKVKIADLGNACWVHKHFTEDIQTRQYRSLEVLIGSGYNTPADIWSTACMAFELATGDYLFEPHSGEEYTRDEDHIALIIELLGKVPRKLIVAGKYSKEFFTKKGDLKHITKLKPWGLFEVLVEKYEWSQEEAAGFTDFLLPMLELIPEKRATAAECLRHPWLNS

For `CO[C@H]1[C@@H](OC)C[C@H](C)[C@@H](OC)C2=CC(=O)C=C(NC(=O)/C(C)=C/C=C/[C@H](OC)[C@@H](OC(N)=O)/C(C)=C/[C@@H]1C)C2=O`, the residual activity worked out at 98% in test [1]; 102% in test [2]; 89% in [3]; 96% in test [4]; 98% in test [5]; 78% in test [6]. Further, the residual activity in test [7] amounted to 97%; in [8], 76%; in test [9] it was 93%; in [10] it was 82%; in [11] it was 54%; in test [12], 104%. Further, the residual activity in [13] worked out at 102%; in [14] it was 104%; in [15], 91%; in test [16], 98%; in [17], 98%; in test [18], 100%. In addition, the values for the residual activity in [19] and in [20] were 91% and 110%, respectively.

Turning to `O=C(Nc1cccc(Nc2cc(Nc3cccc(C(F)(F)F)c3)ncn2)c1)C1CC1`, the residual activity in [1] worked out at 92%; in test [2], 48%; in test [3] it was 107%; in test [4], 97%; in test [5] it was 112%; in test [6] it was 85%. Besides, the residual activity in test [7] was 83%; in test [8], 69%; in test [9], 128%; in [10], 107%; in [11] it was 104%; in test [12], 96%. The residual activity was determined as 88% in test [13]; 90% in test [14]; 84% in [15]; 99% in [16]; 97% in [17]; 100% in test [18]. In addition, the residual activity is 90% in [19] and 112% in test [20].

For the compound `COc1ccc(CNc2nc(N(CCO)CCO)nc3c2ncn3C(C)C)cc1`, the residual activity in [1] turned out to be 100%; in [2], 92%; in test [3] it was 100%; in [4], 105%; in test [5], 73%; in test [6], 116%. Moreover, the residual activity in [7] is 107%; in test [8] it was 80%; in [9] it was 85%; in test [10], 93%; in test [11], 78%; in [12], 95%. Also, the residual activity in test [13] is 67%; in [14] it was 86%; in test [15], 65%; in [16] it was 96%; in test [17], 83%; in [18], 91%. For the same compound, the residual activity in test [19] and in test [20] was 94% throughout.

Consider `NC(=O)c1ccc2[nH]c(-c3ccc(Oc4ccc(Cl)cc4)cc3)nc2c1`, for which the residual activity came out at 99% in [1]; 101% in [2]; 105% in test [3]; 101% in [4]; 90% in test [5]; 174% in test [6]. Moreover, the residual activity in [7] is 112%; in test [8] it was 104%; in [9], 103%; in [10], 108%; in test [11], 107%; in test [12], 94%. In addition, the residual activity was determined as 64% in test [13]; 81% in test [14]; 76% in test [15]; 96% in [16]; 85% in test [17]; 90% in [18]. The residual activity in test [19] came out at 93%; in test [20], 109%.

Turning to `O=c1cc(-c2cccc3c2Sc2ccccc2S3)oc(N2CCOCC2)c1`, the residual activity came out at 111% in [1]; 109% in [2]; 107% in test [3]; 105% in test [4]; 103% in test [5]; 100% in test [6]. Besides, the residual activity in [7] was found to be 91%; in [8], 72%; in test [9], 78%; in [10], 137%; in test [11], 83%; in test [12] it was 101%. In addition, the residual activity was determined as 83% in test [13]; 107% in [14]; 91% in [15]; 97% in test [16]; 87% in test [17]; 93% in test [18]. Moreover, the residual activity in test [19] stood at 96%; in test [20], 104%.

For the compound `CO[C@@H]1[C@H](N(C)C(=O)c2ccccc2)C[C@H]2O[C@]1(C)n1c3ccccc3c3c4c(c5c6ccccc6n2c5c31)C(=O)NC4`, the residual activity in test [1] turned out to be 86%; in test [2], 98%; in test [3], 92%; in [4] it was 77%; in test [5], 57%; in [6], 18%. Also, the residual activity in [7] was 80%; in [8] it was 46%; in [9] it was 78%; in [10], 4%; in test [11] it was 2%; in [12] it was 78%. In addition, the residual activity in test [13] is 55%; in test [14] it was 64%; in test [15], 48%; in test [16], 25%; in test [17], 13%; in test [18] it was 100%. In addition, the residual activity in test [19] was determined as 86%; in test [20], 2%.

`O=Nc1c(-c2c(O)[nH]c3ccccc23)[nH]c2ccccc12`: the residual activity worked out at 101% in [1]; 90% in [2]; 90% in test [3]; 82% in [4]; 59% in [5]; 28% in [6]. In addition, the residual activity in [7] was found to be 61%; in [8], 24%; in [9], 56%; in [10], 43%; in test [11], 8%; in test [12], 90%. Moreover, the residual activity in test [13] came to 66%; in [14], 96%; in test [15], 67%; in [16], 43%; in [17], 8%; in test [18], 97%. Also, the residual activity in test [19] came to 82%; in test [20], 49%.

On to `Oc1c2ccccc2c2c3c(cccc13)N=N2`, for which the residual activity in test [1] was 88%; in test [2] it was 79%; in test [3], 96%; in [4], 73%; in test [5] it was 60%; in [6] it was 24%. The residual activity amounted to 71% in test [7]; 33% in [8]; 58% in [9]; 96% in [10]; 48% in [11]; 98% in test [12]. The residual activity worked out at 87% in test [13]; 97% in test [14]; 57% in [15]; 61% in test [16]; 16% in [17]; 85% in test [18]. The residual activity in test [19] is 61%.

Take `COc1ccc(C(=O)Nc2sc3c(c2C(N)=O)CCCC3)cc1OC`: the residual activity in test [1] was found to be 96%; in test [2], 105%; in test [3], 100%; in test [4], 91%; in [5] it was 85%; in [6], 109%. Also, the residual activity was 99% in test [7]; 52% in test [8]; 90% in [9]; 91% in test [10]; 91% in test [11]; 84% in test [12]. Moreover, the residual activity in test [13] is 95%; in [14] it was 89%; in [15], 89%; in [16] it was 91%; in test [17] it was 97%; in test [18], 98%. The residual activity in test [19] stood at 97%; in test [20], 126%.

Regarding `Nc1nc(Nc2ccc(S(N)(=O)=O)cc2)nn1C(=S)Nc1c(F)cccc1F`, the residual activity in [1] amounted to 56%; in [2], 24%; in test [3] it was 43%; in test [4], 46%; in test [5], 53%; in test [6], 16%. Also, the residual activity in test [7] is 36%; in [8], 6%; in test [9] it was 40%; in [10], -2%; in test [11], -2%; in [12], -2%. Further, the residual activity in test [13] was 7%; in test [14] it was 3%; in [15], -3%; in test [16] it was 77%; in [17], 26%; in test [18], 71%. Also, the residual activity came out at 26% in test [19] and 16% in test [20].
